The panel holds about 79,000 compounds, 15% with a hit somewhere; the sample as a whole holds those more often. Unmarked numbers belong to inactive results. Activity calls are given as the source filed them. No stated cut-off is given here; in the data, active means growth inhibition above about 70%; inactive means the rest.
Key:
[1] = NCI Yeast Anticancer Drug Screen. Data for the rad50 strain (AID 155);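 further: 0% = growth of vehicle-only cultures of the same strain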; settings: S. cerevisiae rad50 strain growth inhibition, stronger effect = higher value
Method in brief: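 Yeast carrying a defined DNA repair defect were exposed to test compounds, and growth was compared with vehicle-treated controls to give percent inhibition.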

[2] = NCI Yeast Anticancer Drug Screen. Data for the mec2-1 strain (AID 157); settings: S. cerevisiae mec2-1 strain, stronger effect = higher value
Method in brief: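 Test agents were screened against the mec2-1 yeast strain, with defined DNA repair or cell cycle alteration. Growth was scored as inhibition against vehicle-only controls.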

[3] = NCI Yeast Anticancer Drug Screen. Data for the sgs1 mgt1 strain (AID 161);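 further: 0% = growth of cultures given vehicle only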; settings: S. cerevisiae sgs1 mgt1 strain, stronger effect = higher value
Method in brief: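 Genetically altered yeast, compound exposure, growth inhibition relative to vehicle.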

[4] = NCI Yeast Anticancer Drug Screen. Data for the cln2 rad14 strain (AID 165);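 further: 0% = growth equal to vehicle treated cultures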; settings: S. cerevisiae cln2 rad14 strain, stronger effect = higher value
Method in brief: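 Growth of compound-exposed yeast (cln2 rad14 genotype) measured and expressed as inhibition relative to vehicle.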

[5] = NCI Yeast Anticancer Drug Screen. Data for the bub3 strain (AID 167); settings: S. cerevisiae bub3 mutant strain, stronger effect = higher value
Method in brief: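 Compounds were applied to a genetically altered yeast strain carrying a cell-cycle control defect. Growth inhibition was scored against vehicle-treated controls.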

[6] = NCI Yeast Anticancer Drug Screen. Data for the mlh1 rad18 strain (AID 175); settings: S. cerevisiae mlh1 rad18 strain growth inhibition, stronger effect = higher value
Method in brief: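 In this whole-cell yeast screen, a strain with altered DNA damage repair is challenged with compound, and its growth is measured against matched vehicle-treated controls.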

[7] = at 5.0 µM (retest, dose inferred, filed as 0.5)
[8] = at 50.0 µM (retest, dose inferred, filed as 5.0)

Structure (SMILES) | growth inhibition [1, 7] | growth inhibition [1, 8] | growth inhibition ([1]; at 50.0 µM) | growth inhibition [2, 7] [%] | growth inhibition [2, 8] | growth inhibition ([2]; at 50.0 µM) | growth inhibition [3, 7] | growth inhibition [3, 8] | growth inhibition ([3]; at 50.0 µM) | growth inhibition [4, 7] [%] | growth inhibition [4, 8] | growth inhibition ([4]; at 50.0 µM) | growth inhibition [5, 7] | growth inhibition [5, 8] | growth inhibition ([5]; at 50.0 µM) | growth inhibition [6, 7] | growth inhibition [6, 8] | growth inhibition ([6]; at 50.0 µM)
CNC(=O)OC(C)CN1c2ccccc2Sc2ccccc21 (stereo not drawn) | -10% | 97% (active) | 90.2% (active) | -21 | 98% (active) | 92.2% (active) | 5% | 96% (active) | 93.1% (active) | -1 | 93% (active) | 90.3% (active) | 1% | 98% (active) | 91.7% (active) | -11% | 98% (active) | 91.4% (active)
Cc1cccc(C)c1N1C(=O)C2Nc3ccccc3SC2C1=O (stereo not drawn) | 7% | 93% (active) | 98.5% (active) | -1 | 94% (active) | 98.7% (active) | 3% | 96% (active) | 98.4% (active) | 2 | 90% (active) | 95.8% (active) | 1% | 94% (active) | 98.3% (active) | 11% | 95% (active) | 98.5% (active)
CCN(CC)CCN1C(=O)c2c(c3c4cccc(Cl)c4n(C4OC(CO)C(OC)C(O)C4O)c3c3[nH]c4c(Cl)cccc4c23)C1=O (stereo not drawn) | 88% (active) | 97% (active) | 84% (active) | 56 | 98% (active) | 87.3% (active) | 21% | 96% (active) | 90.5% (active) | 67 | 90% (active) | 89.5% (active) | 43% | 97% (active) | 89.2% (active) | 76% (active) | 97% (active) | 91% (active)
Cc1ccc2c(c1)C(=O)N(CC[P+](c1ccccc1)(c1ccccc1)c1ccccc1)C2=O | 81% (active) | 89% (active) | 61.8% | 63 | 85% (active) | 63.8% | 74% (active) | 91% (active) | 66.8% | 65 | 79% (active) | 36% | 84% (active) | 90% (active) | 66.7% | 71% (active) | 82% (active) | 62.3%
O=C=Nc1ccccc1-c1ccc([N+](=O)[O-])cc1Cl | -1% | 20% | 73.2% (active) | 32 | 62% | 37.6% | 8% | 44% | 21.9% | -5 | -2% | 68.8% | 36% | 42% | 83.7% (active) | 40% | 62% | 84.2% (active)
CCCCCCCCCC(=O)NN=C(C)C | -129% | 54% | 93.1% (active) | -49 | 45% | 83.2% (active) | -59% | 75% (active) | -2.75% | -67 | 81% (active) | 88.2% (active) | -72% | 41% | 88% (active) | -131% | 46% | 90.8% (active)

Source: PubChem BioAssay (NCI)
